Results: the OligoGym collection

The sequences below were run against DNAJC13 (assay: pooled miR-30 sensor sort-seq; sequence = guide strand). Settings: shRNA.
Also: reference of the scale not given here.

Row | Sequence | sensor-assay potency score (higher = more potent)
1 | TTCAATTACATTGCTTTGCAGT | -0.243
2 | TTAAGGAAGAGAATCAACCTAT | -0.138
3 | TTTTCTACTTCTTTCTTCCAGG | -0.404
4 | TTGAATTGCAGAACATATCCAG | 0.63
5 | TATCTTGTCCTTTTGTCTCTTC | 0.492
6 | TACTAATTCACTCTGCTCCTTC | 0.364
7 | TTGTTGTGTAGAAACATGCCAG | -0.232
8 | TTGTGCTACTAATTCACTCTGC | 0.635
9 | TTGATTATTTTTGTACTCGATG | -0.943
10 | TATCTTTCAGTTCTTCTCGTGT | -0.0145
11 | TTGTCTCTAACATGCATCCGAT | -1.12

These sequences were tested against DNAJC19 in the same assay as above. Settings: shRNA.

Row | Sequence | sensor-assay potency score (higher = more potent)
12 | TTGATATTGAGAACATTTCAGT | -0.702
13 | TAAACAAGAAAATTATACCAAG | -1.18
14 | TTCGTCGATGAGCATCTCTTAT | -1.36
15 | TTTAAAAGCATAATTCGTCGAT | 0.123
16 | TTTTTTAAAATTGTAGCTCTGA | 0.364
17 | TTAAAAGCATAATTCGTCGATG | -0.449
18 | TTCAGTTTTGCTAACAGGGTTT | -0.256
19 | TTCACTTTTAAATACAAGGTTC | -0.645
20 | TAAATCTTTAGCTTCATTGATT | -0.54
21 | ATGAACAATATTTCTATTCAGA | -0.967
22 | TAAAATTGTAGCTCTGAGGCAT | 0.463
23 | TTTATTAGTGTATAAATTCTAA | -0.615

What follows are sequences tested against DNAJC4 in the same assay as above. Settings: shRNA.

Row | Sequence | sensor-assay potency score (higher = more potent)
24 | TCGCTCAGCTCCACAAAGCGGC | -1.13
25 | TGCATCTGCTTCACCTTCCTGA | -0.639
26 | TTGTCATGGACTGTGGTTCGTG | -0.505
27 | TTGGGGGACTACCTGAGCGGAG | -1.16
28 | TTTGGTGGGCAGACTTGTCATG | -0.548
29 | TTCATCCATGAAGTTAAGGTGC | -0.818
30 | TAGAAGGCTGTGATGATCCGAT | 0.303
31 | TTGTTTGTGTTGCTGCTGCCTC | -0.896
32 | TTGTCGCTCCTGCTGAAGGATG | -1.56
33 | TAGCCGTTGTCGCTCCTGCTGA | -1.23
34 | TTAACTTCCTCAGTGCTGGCAC | 0.72
35 | TTTGGGGGACTACCTGAGCGGA | -1.85

Each sequence was assayed against DNAJC8 in the same assay as above. Settings: shRNA.

Row | Sequence | sensor-assay potency score (higher = more potent)
36 | TTTCTAACCATCACAATTCAGT | -0.77
37 | TTTCACAGTGTGTTCCACGTAT | 0.15
38 | TGTAACTTCAGGATCTATCTGA | 0.809
39 | TTGTCTGTTTATATACAGCTTG | -0.738
40 | TTGAGCTTCAATCTCTTCTTCC | 0.0915
